Reference: PubChem BioAssay AID1619 (SRMLSC, 2009)
Screen size: about 220,000 compounds; about 830 (0.38%) were called active.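 How the source made its calls: active means compound inhibiting the enzyme by more than half at any dose during confirmatory dose-response retesting; inconclusive means strong single-dose inhibitors picked by rank but not retested; inactive means the rest.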 Only a sample is shown. Measured potencies and affinities stand elsewhere.

These compounds were tested against Leucine aminopeptidase (Plasmodium falciparum (isolate 3D7)) (UniProt Q8IL11) (assay: P. falciparum M17LAP inhibitors, primary screen, biochemical, fluorogenic H-Leu-NHMec substrate, 1536-well (AID 1619;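 further: plate controls were full reaction with DMSO carrier for no effect and no enzyme background for full effect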)). Conditions: recombinant M17LAP, H-Leu-NHMec fluorogenic kinetic assay; at 30 µM; hits give high values.
Chain of Leucine aminopeptidase (Plasmodium falciparum (isolate 3D7)) (Q8IL11 whole entry, looked up): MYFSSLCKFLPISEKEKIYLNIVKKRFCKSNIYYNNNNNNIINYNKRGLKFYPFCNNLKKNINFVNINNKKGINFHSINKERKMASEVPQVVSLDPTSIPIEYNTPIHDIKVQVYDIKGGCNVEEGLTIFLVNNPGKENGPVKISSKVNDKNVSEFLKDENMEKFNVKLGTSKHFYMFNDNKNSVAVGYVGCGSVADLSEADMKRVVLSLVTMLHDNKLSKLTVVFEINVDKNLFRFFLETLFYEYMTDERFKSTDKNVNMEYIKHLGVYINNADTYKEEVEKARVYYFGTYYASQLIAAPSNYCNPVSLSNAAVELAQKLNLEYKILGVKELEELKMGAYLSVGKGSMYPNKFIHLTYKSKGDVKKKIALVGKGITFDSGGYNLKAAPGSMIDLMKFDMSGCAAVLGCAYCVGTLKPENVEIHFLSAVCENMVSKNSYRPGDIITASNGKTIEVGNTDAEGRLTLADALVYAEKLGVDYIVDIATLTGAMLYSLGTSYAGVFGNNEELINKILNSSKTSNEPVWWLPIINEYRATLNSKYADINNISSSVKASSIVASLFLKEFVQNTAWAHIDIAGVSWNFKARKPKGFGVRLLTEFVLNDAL

inhibition, inactive:
CC1CC(C)CN(CCOc2ccc(Br)cc2)C1 (stereo not drawn) -2.12%
CC(C)(C)C(=O)N1CCC[C@H]1C(O)(c1ccccc1)c1ccccc1 -4.15%
OC(CNCc1ccccn1)c1ccccc1 (stereo not drawn) -7.85%
COc1cccc(NC2=CC(=O)CC(C)(C)C2)c1 -33.9%
COC(=O)C1=C(Nc2cc(Cl)cc(Cl)c2)CSC1 5.27%
S=c1[nH]nc(Nc2ccc(Cl)cc2)s1 11.5%
Clc1ccc(Nc2ccc(Cl)nn2)cc1 -4.12%
Clc1cc(Cl)cc(Nc2ncnc(-n3cccc3)n2)c1 12.9%
CCc1nc2c(c(=O)c3ccccc3n2C)c(=O)n1C1CCCCCC1 11%
O=C(Nc1ccncc1)c1cccc2ccccc12 7%
Cc1nc(NC(=O)Nc2ccc(Cl)cc2)sc1C 2.28%
N#CC(C#N)=C1C=C2C=C(N3CCCCC3)CCC2CC1 (stereo not drawn) 0.1%
N#CC(C#N)=C1C=C2C=C(N3CCCCCC3)CCC2CC1 (stereo not drawn) 10.6%
O=C1c2ccccc2C(=O)c2cc(S(=O)(=O)Nc3ccccc3)ccc21 9.48%
O=C(Nc1ccc(Cl)cc1)OCc1cn(-c2ccccc2)nn1 6.64%
C=CCSc1nnc(-c2ccccc2N=Cc2c(C)[nH]n(-c3ccccc3)c2=O)c(=O)[nH]1 56.2%
Cc1nn(-c2ccccc2)c(C)c1/C=N/O 4.53%
CCSc1nnc(-c2cc(Br)ccc2N=Cc2c(C)[nH]n(-c3ccccc3)c2=O)c(=O)[nH]1 0.47%
Cc1ccccc1-c1n[nH]c(=S)n1/N=C/c1c(C)nn(-c2ccccc2)c1C 6.29%
CCOc1ccc(Oc2c(/C=N/NC(N)=O)c(C)nn2-c2ccccc2)cc1 3.82%
Cc1nn(-c2ccccc2)c(C)c1/C=N/n1c(-c2ccccc2Br)n[nH]c1=S -1.13%
CC(C)[C@H](NC(=O)[C@H](CCCN=C(N)N)NC(=O)NC(Cc1ccccc1)C(=O)O)C(=O)NC(C=O)CCCN=C(N)N (stereo partly drawn) 6.32%
O=c1[nH]c(-c2ccc3c(c2)OCO3)nc2c1sc(=S)n2-c1ccccc1 -0.6%
Cc1cc(C(=O)O)ccc1-c1ccc(/C=C2\NC(=O)N(Cc3ccc(F)cc3)C2=O)o1 0.19%
Cc1ccc(CN2C(=O)N/C(=C\c3ccc(-c4ccc(C(=O)O)cc4C)o3)C2=O)cc1 4.73%
Nc1cnc(CNc2ccccc2Cl)cn1 4.54%
CCn1c(N2CCN(S(=O)(=O)c3ccc(F)cc3)CC2)nc2ccccc21 2.95%
CC(=O)Nc1ccc(NC(=O)COC(=O)c2n[nH]c3ccccc23)cc1 2.47%
Nc1nonc1-c1nc2ccccc2n1CC(=O)N/N=C\c1ccc(-c2ccc(Cl)cc2)o1 3.34%
Nc1nonc1-c1nc2ccccc2n1CC(=O)N/N=C/c1ccc(-c2cccc(C(=O)O)c2)o1 31.4%
COc1cccc(C(=O)COC(=O)C(C)N2C(=O)C3C4C=CC(C4)C3C2=O)c1 (stereo not drawn) 4%
CC1CCc2nc(NCCO)nc(C(F)(F)F)c2C1 (stereo not drawn) 7.69%
COc1ccccc1CCc1nnc(CCC(=O)N(C)Cc2ccncc2C)o1 -1.17%
Cc1ccc2oc(=S)n(C)c2c1 3.68%
O=C(CSc1nnc(-c2ccc(O)cc2)n1Cc1ccco1)c1ccccc1 5.35%
NC(=O)c1c(NC(=S)Nc2ccccc2)sc2c1CCCC2 16.9%
CCOC(=O)c1c(NC(=S)Nc2ccccc2)sc(C)c1C 26.5%
CCOC(=O)c1c(NC(=S)Nc2ccc(Cl)cc2)sc(C)c1C 12.6%
CCOC(=O)c1c(NC(=S)Nc2ccc(F)cc2)sc2c1CCC2 6.14%
OCCN1CCN(c2nc(-c3ccccc3)nc3c2oc2ccccc23)CC1 7.26%
CNC(=O)N(C1=NCC(C)(C)S1)c1ccc(F)c(Cl)c1 -9.97%
COc1cc(/C=N/Nc2ccccc2)ccc1OC(=O)c1cccs1 1.12%
COc1cc(/C=N/Nc2ccc3ccccc3c2)ccc1OC(=O)c1ccco1 0.98%
CSc1ccc(/C=N/Nc2ccc(Cl)c(C(=O)O)c2)cc1 12.6%
COc1cc(/C=N/Nc2cccc(C)c2)ccc1OC(=O)c1ccco1 -4.8%
O/N=C/c1ccc(OCc2ccccc2)c(Br)c1 6.58%
COc1cc(/C=N/Nc2ccc(Cl)cc2)ccc1OC(=O)c1cccs1 4.49%
O=C(O)c1cc(N/N=C/c2ccncc2)ccc1Cl 18.2%
O/N=C/c1ccc(OCc2ccccc2)c(Cl)c1 13.4%
O=[N+]([O-])c1ccc(C[n+]2cccc3ccccc32)cc1 1.34%
O=C(CN1CCCCC1CO)c1ccc(OC(F)F)cc1 (stereo not drawn) 6.93%
Cc1cc(NC(=O)CSc2ncnc3c2cnn3-c2cccc(Cl)c2)no1 1.8%
CCn1cc(Br)c(C(=O)NC(C)c2ccccc2)n1 (stereo not drawn) -36.5%
Cc1csc(NC(=O)C2CCN(S(=O)(=O)c3ccc4c(c3)oc(=O)n4C)CC2)n1 8.23%
CC(C)(C)C(=O)N1N=C(c2cccc(NS(C)(=O)=O)c2)CC1c1cccs1 (stereo not drawn) 29.7%
O=C(CCNS(=O)(=O)c1cccs1)Nc1nccs1 -0.31%
Nc1n[nH]c(C2CCCCC2)n1 -1.74%
O=C(Nc1n[nH]c(C2CCCCC2)n1)C1CCCCC1 -5.77%
Nn1c(SCc2ccccc2F)nnc1-c1ccncc1 1.35%
CCOC(=O)c1sc(NC(=O)Cn2nnc3sc4c(c3c2=O)CCCC4)nc1C -3.69%
Cn1c(CNC(=O)c2ccco2)nnc1SCC(=O)Nc1cccc(Br)c1 7.38%
C=CCn1c(CNC(=O)c2ccco2)nnc1SCC(=O)Nc1cccc(F)c1 14.5%
CCCn1cnc2c(=S)nc(N)[nH]c21 16.6%
c1ccc(-c2nnc(N3CCOCC3)nc2-c2ccccc2)cc1 5.71%
CC(C)c1ccc(-c2nc(N3CCCC3)nc3n[nH]c(N)c23)cc1 27.7%
COc1ccc(-c2cc(C(F)(F)F)nc(N3CCOCC3)n2)cc1 4.95%
Nc1nc(N2CCOCC2)nc2ccccc12 -12%
CC(C)c1ccc(-c2nc(N3CCCCCC3)nc3n[nH]c(N)c23)cc1 35.4%
COc1ccc(N2CCN(c3nc(Cl)nc(N4CCOCC4)n3)CC2)cc1 11.3%
COCCNC(=S)NNc1ccccc1[N+](=O)[O-] 0.4%
CC(C)=NOc1nc(N2CCOCC2)nc(N2CCOCC2)n1 -6.17%
CCOC(=O)Cn1nnnc1CN(Cc1ccccc1)Cc1cc2cc(CC)ccc2[nH]c1=O -7.17%
CCOC(=O)c1sc(NC(=O)CC)c(C#N)c1C -11.2%
O=C(CN1C(=O)CCC1=O)Nc1ccc(Cc2ccc(NC(=O)CN3C(=O)CCC3=O)cc2)cc1 1.75%
Cc1ccc(NC(=O)Cn2nnc3ccccc3c2=O)cc1C -2.19%
N#Cc1c(NC(=O)CCn2cnc3ccccc3c2=O)oc(-c2ccccc2)c1-c1ccccc1 -1.46%
O=C(Cn1cnc2ccccc2c1=O)Nc1ccc2c(c1)OCCO2 5.1%
Cc1ccc(NC(=O)Cn2nnc3ccccc3c2=O)cc1 -0.57%
O=C(Cn1cnc2cc([N+](=O)[O-])ccc2c1=O)Nc1ccc2c(c1)CCC2 25.1%
N#Cc1c(NC(=O)CSc2ccccn2)oc(-c2ccccc2)c1-c1ccccc1 3.85%
COc1ccc(NC(=O)Cn2cnc3ccccc3c2=O)cc1OC 14.4%
COC(=O)c1ccc(C)c(NC(=O)Cn2cnc3ccccc3c2=O)c1 54.1%
COC(=O)c1ccc(NC(c2ccc(Cl)cc2)P(=O)(OC)OC)cc1 (stereo not drawn) 4.43%
CS(=O)(=O)N(CC(=O)Nc1ccc(S(=O)(=O)N2CCCC2)cc1)c1ccccc1 1.45%
Cn1c(SCC(=O)C(C)(C)C)nnc1-c1ccc(F)cc1 0.55%
CN(O)/C=C/C(=O)c1ccc(Br)cc1 -3.22%
C[C@@H]1C[C@H](O)c2cc(Cl)ccc2N1 5.04%
CCOC(=O)C1(CCCc2ccccc2)CCN(C(=O)CCc2cnccn2)CC1 -4.8%
COc1ccc(-c2cc(=O)oc3cc(OCC(C)=O)ccc23)cc1 10.9%
CC(Oc1ccc2c(-c3ccccc3)cc(=O)oc2c1)C(=O)O (stereo not drawn) 36.3%
N#C/C(=C\c1cn[nH]c1-c1ccccc1Br)C(=O)O 4.87%
CCCc1cc(=O)n2[nH]c(NCc3ccccc3Cl)nc2n1 23%
Cc1cccc(N(C(=O)c2csnn2)C(C(=O)NC(C)(C)C)c2cccs2)c1 (stereo not drawn) 9.85%
CCc1nc(N2CCN(C(C)=O)CC2)c(C#N)c2c1COC(C)(C)C2 -49.5%
O=C(c1cnn(-c2ccccc2)c1)c1ccccc1O -6.3%
O=C(c1cnn(C(=O)c2ccc(O)cc2)c1)c1ccccc1O -4.26%
CCCc1nnc(SCc2ccc(OC)cc2)n1N 9.43%
COc1ccc(-c2nc(-c3cccc(C(F)(F)F)c3)no2)cc1OC -5.65%
